Compound activity from PubChem.
Most compounds without a hit are left out; they make up all but 1.5% or so of the library.
Nrf2 ARE act: Nrf2 pathway activation; AREc32 ARE-luciferase reporter (MCF7-derived line), luminescence, 24 h; Potency, µM (titrated, usually from 46.1 µM), hits mostly activators; hit rate 0.31% among 410,000; AID 624171; note: nearly all actives have a fitted effect of over 65% in size
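AREc32 cells carrying an ARE-driven firefly luciferase reporter were seeded at 1000 cells/well in OPTI-MEM with 5% FBS, then exposed to compound for 24 hr at 37 deg C. Luminescence was read with Steady-Glo after 30 min at RT.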
ALOX12 inh: ALOX12 (human) lipoxygenase inhibition; purified 12hLO, xylenol orange hydroperoxide absorbance; Potency, µM (doses to about 108 µM), actives largely listed as inhibitors; hit rate 1.1% among 580,000
Target sequence (P18054 whole entry, looked up): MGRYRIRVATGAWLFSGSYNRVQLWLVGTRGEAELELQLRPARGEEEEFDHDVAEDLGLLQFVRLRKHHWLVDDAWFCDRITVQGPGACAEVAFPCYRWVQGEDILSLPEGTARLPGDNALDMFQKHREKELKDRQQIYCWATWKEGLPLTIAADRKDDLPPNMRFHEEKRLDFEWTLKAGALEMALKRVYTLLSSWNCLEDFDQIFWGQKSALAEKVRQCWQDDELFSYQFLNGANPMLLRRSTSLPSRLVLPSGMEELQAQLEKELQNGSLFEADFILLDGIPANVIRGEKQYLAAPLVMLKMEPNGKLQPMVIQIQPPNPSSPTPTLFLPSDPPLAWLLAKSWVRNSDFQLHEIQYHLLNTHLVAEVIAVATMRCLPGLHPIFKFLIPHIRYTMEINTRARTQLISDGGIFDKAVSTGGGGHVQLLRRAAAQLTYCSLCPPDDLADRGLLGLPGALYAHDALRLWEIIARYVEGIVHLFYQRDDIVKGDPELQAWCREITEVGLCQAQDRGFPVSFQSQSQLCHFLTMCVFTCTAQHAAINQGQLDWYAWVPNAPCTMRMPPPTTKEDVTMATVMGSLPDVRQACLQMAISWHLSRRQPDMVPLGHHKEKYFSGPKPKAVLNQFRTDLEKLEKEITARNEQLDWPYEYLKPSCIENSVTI
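Purified human 12hLO at 150 nM in 25 mM Hepes, 0.01% Triton X-100, pH 7.0, preincubated 15 min at room temperature with compound. Reaction started with 40 uM arachidonic acid, 30 min at room temperature. Hydroperoxide measured by Fe-xylenol orange, 573/405 nm absorbance ratio.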
uPA surface inh: cell surface uPA generation inhibition. cell surface uPA generation assay, qHTS. Potency, µM (series often up to 38.3 µM), hits mostly inhibitors. hit rate 0.31% among 330,000. AID 540303; active = well fitted inhibition curve with a large enough effect; inconclusive = small, poorly fitted or top-dose-only effect; inactive = no such curve, though single readings can be large or run the other way; tested in mouse RAW 264.7 cells; note: nearly all actives have a fitted effect of over 55% in size
IL-2 act: activators of IL-2 | IL-2 activation reporter assay, cell-based qHTS; stimulated with anti-CD3/CD4/CD28 beads; in transgenic mouse T cells | activation, % (series mostly up to about 46 µM) | hit rate 0.065% among 360,000; in the data active = activation above about 50%; inconclusive = mostly about 30% to 49%
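Unstimulated transgenic mouse T cells, 750 per well, received compound and, after 60 minutes, anti-CD3/anti-CD4 bead plus anti-CD28 stimulation. EGFP and DsRed were quantified after 18 hours.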
Integrin act MD: activators of alpha7 integrin expression for muscular dystrophy. alpha7betagal myoblasts, beta-gal FDG fluorescence, 48 h. Potency, µM (titrated, usually from 38.3 µM), most hits filed as activators. hit rate 0.064% among 350,000; note: nearly all actives have a fitted effect of over 60% in size
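Alpha7betagal+/- myoblasts (passage 13) were plated 16-24 hr, then exposed to compounds (1:260 dilution of DMSO stock) for 48 hours at 37C. After MPER lysis, β-galactosidase reporter activity was read as FDG fluorescence (ex 480/em 540) after 30 minutes.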
Of the large screens only hits and unclear results are named; the others gave an inactive call. Unless noted, calls come from the whole dose curve; as a rule, active = well fitted curve in the direction sought with a large enough effect; inconclusive = small, poorly fitted or top-dose-only effect, or another doubt; inactive = no such curve, though single readings can be large; an effect the other way counts as inactive or inconclusive.

C[C@H]1CNC(=O)c2c(C(=O)Nc3ccc(CNC(=O)OC(C)(C)C)cc3)ncn21	Integrin act MD 8.91µM (no result: uPA surface inh)
CCCCn1c(O)c(/C=N/N2CCOCC2)c(=O)[nH]c1=S	none
COc1ccc(OC)c(S(=O)(=O)NC[C@H]2C[C@@H]3CCN2C[C@@H]3c2cc(-c3ccccc3OC)nn2C)c1	none (no result: Nrf2 ARE act, uPA surface inh, IL-2 act, Integrin act MD)
COc1cc(CN2CCNCC2)cc(OC)c1OC	ALOX12 inh 6.31µM
CC(C)c1oc(=O)cc2c1[C@@H](O)[C@H]1OC(=O)[C@@]3(C)C[C@@H](O)[C@@H](O)[C@@]2(C)C13 (stereo partly drawn)	ALOX12 inh inconclusive, uPA surface inh 2.24µM
CCN1CCCCC12Cc1ccccc1CN(C(=O)Cc1ccccc1)C2 (stereo not drawn)	ALOX12 inh 6.31µM (no result: Nrf2 ARE act, uPA surface inh, IL-2 act, Integrin act MD)
Cc1ccccc1-[n+]1c(-c2ccccc2)cc(-c2ccccc2)cc1-c1ccccc1	uPA surface inh 7.94µM
COCOC1CCC2C3CCC4=CC(=O)CCC4=C3C=CC12C (stereo not drawn)	Nrf2 ARE act inconclusive, ALOX12 inh 25.1µM
CC(C)c1oc(=O)cc2c1[C@@H](O)[C@H]1OC(=O)[C@@]3(C)CC[C@@H](O)[C@@]2(C)C13 (stereo partly drawn)	uPA surface inh inconclusive
Cc1ccc(-n2sc3ccccc3c2=O)cc1	Nrf2 ARE act inconclusive, ALOX12 inh 1.12µM
CC1(O)CCC2C3CCC4=CC(=O)CCC4=C3C=CC21C (stereo not drawn)	none
O=C(Nc1ccccc1)N1C[C@@H]2C[C@H](C1)c1c(-c3cccs3)ccc(=O)n1C2	none (no result: Nrf2 ARE act, uPA surface inh, IL-2 act, Integrin act MD)
O=C(Nc1cccc(C(F)(F)F)c1)OC[C@H]1C[C@@H]2CCN1C[C@@H]2c1cc(C2CCCC2)nc(-c2ccncc2)n1	ALOX12 inh 50.1µM (no result: Nrf2 ARE act, uPA surface inh, IL-2 act, Integrin act MD)
N[C@@H](Cc1ccc(Oc2cc(I)c(O)c(I)c2)c(I)c1)C(=O)O	ALOX12 inh 5.1µM (no result: Nrf2 ARE act, uPA surface inh, IL-2 act, Integrin act MD)
C=C[C@H]1CN2CC[C@H]1C[C@@H]2CNC(=O)Nc1ccc(Br)cc1	none (no result: Nrf2 ARE act, uPA surface inh, IL-2 act, Integrin act MD)
Cc1cc(C)nc(NS(=O)(=O)c2ccc(N=Cc3c(O)n(C)c(=O)n(C)c3=O)cc2)n1	none
Cc1cccc(CC(=O)N2CCN(Cc3ccc(=O)n(C)c3)CC2)c1	none (no result: Nrf2 ARE act, uPA surface inh, IL-2 act, Integrin act MD)
O=C(CN1CCCCC1)c1ccc(F)cc1	none
Cc1cccc(N2C(=O)/C(=C/c3ccc(CN(CCC#N)S(C)(=O)=O)o3)C(=O)NC2=S)c1	ALOX12 inh 12.6µM
CCCCCCn1c(O)c(C=Nc2ccccc2N2CCOCC2)c(=O)[nH]c1=S	IL-2 act 58.8
CCCCCCCCn1sccc1=O	ALOX12 inh 44.7µM, uPA surface inh inconclusive (no result: Integrin act MD)
O=C(Cn1cc(C=C2C(=O)NC(=O)NC2=O)c2ccccc21)NCC1CCCO1 (stereo not drawn)	ALOX12 inh 12.6µM
O=C(O)Cn1cc(C=C2C(=O)NC(=O)NC2=O)c2ccccc21	none
CC(C)C1=NOC2(CCCN(Cc3ccccn3)C2)C1 (stereo not drawn)	none (no result: Nrf2 ARE act, uPA surface inh, IL-2 act, Integrin act MD)
O=C(NC1CCCCC1)N1C[C@@H]2C[C@H](C1)c1c(-c3cncnc3)ccc(=O)n1C2	none (no result: Nrf2 ARE act, uPA surface inh, IL-2 act, Integrin act MD)
O=c1c2ccccc2sn1-c1ccc(Cl)cc1	Nrf2 ARE act inconclusive, ALOX12 inh 0.251µM (no result: uPA surface inh)
CCc1cn(C2CC(O)C(CO)O2)c(=O)[nH]c1=O (stereo not drawn)	uPA surface inh 10µM
O=C1NCc2ccccc2CC12CCCN(Cc1ccccn1)C2 (stereo not drawn)	none (no result: Nrf2 ARE act, uPA surface inh, IL-2 act, Integrin act MD)
C[N+]12CCC(CC1)C(C(O)(c1ccccc1)c1cccs1)C2 (stereo not drawn)	ALOX12 inh 44.7µM
Cc1ccnc(NS(=O)(=O)c2ccc(N=Cc3c(O)n(C)c(=O)n(C)c3=O)cc2)n1	ALOX12 inh 5.01µM
CC[C@H]1CN2CC[C@H]1C[C@@H]2COC(=O)Nc1ccc(C(C)(C)C)cc1	ALOX12 inh 44.7µM (no result: Nrf2 ARE act, uPA surface inh, IL-2 act, Integrin act MD)
CCc1ccc(CN2CCN(Cc3cc(Br)ccc3O)CC2)cc1	ALOX12 inh 0.631µM
CC(C)NC(=O)OC[C@H]1C[C@@H]2CCN1C[C@@H]2c1cc(C2CCCC2)nc(-c2ccncc2)n1	ALOX12 inh 28.2µM (no result: Nrf2 ARE act, uPA surface inh, IL-2 act, Integrin act MD)
O=C1NC(=O)C(Sc2ccccc2[N+](=O)[O-])C(=O)N1	ALOX12 inh 10µM
Cc1ccccc1CN1CCN(Cc2cccc(F)c2)CC1	ALOX12 inh 0.112µM (no result: Nrf2 ARE act, uPA surface inh, IL-2 act, Integrin act MD)
COc1ccc(C(=O)CN2CCCCC2)cc1	Integrin act MD 12.6µM
Cc1ccc(/C=C2\C(=O)NC(=S)N(c3cccc(F)c3)C2=O)o1	ALOX12 inh inconclusive
